Source: PubChem BioAssay AID1159580 (chemical genetic matrix, 2015)
“And” between values parts separate entries of the source, which are not always exact repeats. Identical values can stand only once. Screen size: about 5,500 compounds; about 2,000 (36%) were called active. Another 18% or so got no clear call; they are omitted. No stated cut-off is given here; in the data, active means normalized growth mostly below about 0.91 (no sharp cut-off); inconclusive means no clear call, values can overlap the other calls; inactive means mostly above about 0.92. The list shows a part of the results.

Assay: chemical genetic growth profiling, strain panel (AID 1159580);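 further: tested at 20 µM; growth read once vehicle control cultures reached saturation at 30 °C; 1 = growth at the plate median or of vehicle wells; lower values mean less growth of the strain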
Conditions: S. cerevisiae deletion strains, growth OD

Measured: normalized growth

CC(C)c1c(O)ccc2c1CCC1[C@@](C)(C=O)CCC[C@]21C (stereo partly specified)
inactive: locus YAL021C, strain ccr4, active compounds read low 0.984 | locus YAL026C, strain drs2, active compounds read low 0.93 | locus YBR171W, strain sec66, active compounds read low 0.97 | locus YBR279W, strain paf1, active compounds read low 0.955 | locus YCL061C, strain MRC1, active compounds read low 1 | locus YCL069W, strain vba3, active compounds read low 1.01 | locus YCR088W, strain abp1, active compounds read low 0.996 | locus YDL005C, strain med2, active compounds read low 1.01 | locus YDL040C, strain nat1, active compounds read low 1.01 | locus YDR001C, strain nth1, active compounds read low 1.01 | locus YDR069C, strain doa4, active compounds read low 0.923 | locus YDR334W, strain swr1, active compounds read low 1.01 | locus YDR335W, strain msn5, active compounds read low 0.987 | locus YEL037C, strain rad23, active compounds read low 1 | locus YEL061C, strain CIN8 (second series), active compounds read low 0.99 | locus YER111C, strain swi4, active compounds read low 0.999 | locus YER155C, strain BEM2 (second series), active compounds read low 1 | locus YFR010W, strain ubp6, active compounds read low 1 | locus YGL167C, strain pmr1, active compounds read low 0.945 | locus YGL173C, strain kem1, active compounds read low 1.01 | locus YGL227W, strain vid30, active compounds read low 0.997 | locus YGL240W, strain doc1, active compounds read low 0.926 | locus YGL253W, strain hxk2, active compounds read low 0.96 | locus YHR013C, strain ard1, active compounds read low 1.14 | locus YHR142W, strain chs7, active compounds read low 0.899 | locus YJL092W, strain hpr5, active compounds read low 0.995 | locus YJL115W, strain asf1, active compounds read low 1.02 | locus YJL154C, strain vps35, active compounds read low 1.02 | locus YJR066W, strain TOR1, active compounds read low 0.826 | locus YKL009W, strain mrt4, active compounds read low 0.998 | locus YKL068W, active compounds read low 0.969 | locus YKL160W, strain elf1, active compounds read low 0.915 | locus YKR026C, strain gcn3, active compounds read low 1 | locus YKR091W, strain srl3, active compounds read low 1.01 | locus YLL001W, strain dnm1, active compounds read low 0.964 | locus YLR357W, strain rsc2, active compounds read low 1.11 | locus YLR370C, strain arc18, active compounds read low 1.01 | locus YLR384C, strain iki3, active compounds read low 1.02 | locus YMR058W, strain fet3, active compounds read low 0.991 | locus YMR125W, strain sto1, active compounds read low 1.01 | locus YMR129W, active compounds read low 0.972 | locus YMR231W, strain pep5, active compounds read low 1.04 | locus YNL183C, strain NPR1, active compounds read low 0.83 | locus YNL209W, strain ssb2, active compounds read low 0.959 | locus YNL248C, strain rpa49, active compounds read low 1.04 | locus YNL322C, strain KRE1 (second series), active compounds read low 1.02 | locus YNR049C, strain mso1, active compounds read low 1.01 | locus YOL012C, strain htz1 1.05 | locus YOR080W, strain dia2, active compounds read low 0.996 | locus YOR290C, strain snf2, active compounds read low 0.909 | locus YPL078C, strain atp4, active compounds read low 0.996 | locus YPL106C, strain sse1, active compounds read low 0.94 | locus YPR141C, strain kar3, active compounds read low 0.999
active: locus YAL030W, strain snc1, active compounds read low 0.79 | locus YBL061C, strain skt5, active compounds read low 0.833 | locus YBR009C, strain hhf1, active compounds read low 0.476 | locus YBR021W, strain FUR4, active compounds read low 0.476 | locus YBR023C, strain chs3, active compounds read low 0.821 | locus YBR229C, strain ROT2, active compounds read low 0.713 | locus YBR231C, strain swc5, active compounds read low 0.722 | locus YCL011C, strain gbp2, active compounds read low 0.783 | locus YCL016C, strain dcc1, active compounds read low 0.803 | locus YCL029C, strain bik1, active compounds read low 0.52 | locus YDL035C, strain GPR1, active compounds read low 0.425 | locus YDL074C, strain BRE1, active compounds read low 0.12 | locus YDL101C, strain DUN1, active compounds read low 0.517 | locus YDL185W, strain tfp1, active compounds read low 0.469 | locus YDL192W, strain arf1, active compounds read low 0.246 | locus YDR101C, strain arx1, active compounds read low 0.631 | locus YDR137W, strain rgp1, active compounds read low 0.237 | locus YDR159W, strain sac3, active compounds read low 0.54 | locus YDR162C, strain NBP2, active compounds read low 0.171 | locus YDR195W, strain ref2 0.431 | locus YDR297W, strain sur2, active compounds read low 0.772 | locus YDR318W, strain mcm21, active compounds read low 0.35 | locus YDR388W, active compounds read low 0.732 | locus YDR392W, strain spt3, active compounds read low 0.415 | locus YDR502C, strain sam2, active compounds read low 0.35 | locus YEL003W, strain gim4, active compounds read low 0.834 | locus YER016W, strain bim1, active compounds read low 0.789 | locus YER110C, active compounds read low 0.853 | locus YER155C, strain BEM2, active compounds read low 0.0936 | locus YER167W, strain BCK2, active compounds read low 0.336 | locus YGL078C, strain dbp3, active compounds read low 0.886 | locus YGL086W, strain mad1, active compounds read low 0.274 | locus YGL248W, strain PDE1, active compounds read low 0.36 | locus YGR078C, strain PAC10, active compounds read low 0.303 | locus YGR135W, strain pre9, active compounds read low 0.601 | locus YGR252W, strain gcn5, active compounds read low 0.248 | locus YHR030C, strain SLT2, active compounds read low 0.756 | locus YHR079C, strain IRE1 (second series), active compounds read low 0.579 | locus YHR079C, strain IRE1, active compounds read low 0.791 | locus YHR094C, strain hxt1, active compounds read low 0.392 | locus YHR129C, strain ARP1, active compounds read low 0.143 | locus YHR200W, strain rpn10, active compounds read low 0.578 | locus YIL066C, strain RNR3, active compounds read low 0.303 | locus YIL073C, strain SPO22, active compounds read low 0.554 | locus YIL125W, strain kgd1, active compounds read low 0.621 | locus YIR030C, strain dcg1, active compounds read low 0.607 | locus YJL095W, strain BCK1 (second series), active compounds read low 0.35 | locus YJL095W, strain BCK1, active compounds read low 0.0842 and 0.826 | locus YJL129C, strain trk1, active compounds read low 0.505 | locus YJL134W, strain LCB3, active compounds read low 0.729 | locus YJL164C, strain tpk1, active compounds read low 0.578 | locus YJL166W, strain qcr8, active compounds read low 0.643 | locus YJL168C, strain set2, active compounds read low 0.921 | locus YJL187C, strain SWE1 (second series), active compounds read low 0.346 | locus YJR075W, strain HOC1, active compounds read low 0.482 | locus YKL085W, strain MDH1 (second series), active compounds read low 0.583 | locus YKL085W, strain MDH1, active compounds read low 0.583 | locus YKL190W, strain CNB1, active compounds read low 0.154 | locus YKR001C, strain vps1, active compounds read low 0.0888 | locus YLL026W, active compounds read low 0.79 | locus YLL041C, strain sdh2, active compounds read low 0.895 | locus YLR027C, strain aat2, active compounds read low 0.653 | locus YLR039C, strain RIC1, active compounds read low 0.148 | locus YLR058C, strain SHM2, active compounds read low 0.352 | locus YLR102C, strain apc9, active compounds read low 0.432 | locus YLR113W, strain HOG1, active compounds read low 0.782 | locus YLR221C, strain rsa3, active compounds read low 0.692 | locus YLR258W, strain gsy2, active compounds read low 0.768 | locus YLR262C, strain YPT6 (second series), active compounds read low 0.255 | locus YLR262C, strain YPT6, active compounds read low 0.219 | locus YLR268W, strain sec22, active compounds read low 0.411 | locus YLR320W, strain mms22, active compounds read low 0.62 | locus YLR330W, strain CHS5, active compounds read low 0.228 | locus YLR342W, strain FKS1 (second series), active compounds read low 0.208 | locus YLR342W, strain FKS1, active compounds read low 0.774 | locus YLR371W, strain rom2, active compounds read low 0.317 | locus YLR418C, strain cdc73, active compounds read low 0.137 | locus YML016C, strain PPZ1, active compounds read low 0.8 | locus YML032C, strain rad52, active compounds read low 0.467 | locus YML120C, strain ndi1, active compounds read low 0.465 | locus YML124C, strain tub3, active compounds read low 0.507 | locus YMR078C, strain ctf18, active compounds read low 0.422 | locus YMR205C, strain PFK2, active compounds read low 0.617 | locus YMR223W, strain ubp8, active compounds read low 0.429 | locus YMR307W, strain GAS1, active compounds read low 0.306 | locus YNL067W, strain RPL9B, active compounds read low 0.583 | locus YNL071W, strain lat1, active compounds read low 0.424 | locus YNL233W, strain BNI4, active compounds read low 0.172 | locus YNL250W, strain rad50, active compounds read low 0.868 | locus YNL271C, strain bni1, active compounds read low 0.875 | locus YNL298W, strain CLA4, active compounds read low 0.847 | locus YNL307C, strain MCK1, active compounds read low 0.0743 | locus YNL322C, strain KRE1, active compounds read low 0.333 | locus YNR052C, strain pop2, active compounds read low 0.53 | locus YOL006C, strain TOP1, active compounds read low 0.396 | locus YOL147C, strain pex11, active compounds read low 0.205 | locus YOR001W, strain rrp6, active compounds read low 0.857 | locus YOR061W, strain CKA2, active compounds read low 0.689 | locus YOR069W, strain VPS5, active compounds read low 0.668 | locus YOR070C, strain gyp1, active compounds read low 0.598 | locus YOR083W, strain WHI5, active compounds read low 0.822 | locus YOR106W, strain vam3, active compounds read low 0.563 | locus YOR136W, strain idh2, active compounds read low 0.559 | locus YOR144C, strain elg1, active compounds read low 0.48 | locus YOR184W, strain ser1, active compounds read low 0.153 | locus YOR231W, strain MKK1, active compounds read low 0.784 | locus YOR265W, strain rbl2, active compounds read low 0.88 | locus YOR270C, strain vph1, active compounds read low 0.739 | locus YOR316C, strain cot1, active compounds read low 0.49 | locus YPL051W, strain arl3, active compounds read low 0.769 | locus YPL055C, strain LGE1, active compounds read low 0.147 | locus YPL240C, strain hsp82, active compounds read low 0.626 | locus YPL241C, strain CIN2, active compounds read low 0.487 | locus YPL256C, strain CLN2, active compounds read low 0.814 | locus YPR119W, strain clb2, active compounds read low 0.305 | locus YPR163C, strain tif3, active compounds read low 0.345 | locus YPR167C, strain met16, active compounds read low 0.314 | strain wtn01, active compounds read low 0.304
